The results in this text go back to ChEMBL document CHEMBL2218924, “A broad activity screen in support of a chemogenomic map for kinase signalling research and drug discovery” (Biochem J, 2013).

The target in experiment [1] is T1, Ephrin type-A receptor 3 (Homo sapiens) (UniProt P29320).
T1 sequence (whole entry): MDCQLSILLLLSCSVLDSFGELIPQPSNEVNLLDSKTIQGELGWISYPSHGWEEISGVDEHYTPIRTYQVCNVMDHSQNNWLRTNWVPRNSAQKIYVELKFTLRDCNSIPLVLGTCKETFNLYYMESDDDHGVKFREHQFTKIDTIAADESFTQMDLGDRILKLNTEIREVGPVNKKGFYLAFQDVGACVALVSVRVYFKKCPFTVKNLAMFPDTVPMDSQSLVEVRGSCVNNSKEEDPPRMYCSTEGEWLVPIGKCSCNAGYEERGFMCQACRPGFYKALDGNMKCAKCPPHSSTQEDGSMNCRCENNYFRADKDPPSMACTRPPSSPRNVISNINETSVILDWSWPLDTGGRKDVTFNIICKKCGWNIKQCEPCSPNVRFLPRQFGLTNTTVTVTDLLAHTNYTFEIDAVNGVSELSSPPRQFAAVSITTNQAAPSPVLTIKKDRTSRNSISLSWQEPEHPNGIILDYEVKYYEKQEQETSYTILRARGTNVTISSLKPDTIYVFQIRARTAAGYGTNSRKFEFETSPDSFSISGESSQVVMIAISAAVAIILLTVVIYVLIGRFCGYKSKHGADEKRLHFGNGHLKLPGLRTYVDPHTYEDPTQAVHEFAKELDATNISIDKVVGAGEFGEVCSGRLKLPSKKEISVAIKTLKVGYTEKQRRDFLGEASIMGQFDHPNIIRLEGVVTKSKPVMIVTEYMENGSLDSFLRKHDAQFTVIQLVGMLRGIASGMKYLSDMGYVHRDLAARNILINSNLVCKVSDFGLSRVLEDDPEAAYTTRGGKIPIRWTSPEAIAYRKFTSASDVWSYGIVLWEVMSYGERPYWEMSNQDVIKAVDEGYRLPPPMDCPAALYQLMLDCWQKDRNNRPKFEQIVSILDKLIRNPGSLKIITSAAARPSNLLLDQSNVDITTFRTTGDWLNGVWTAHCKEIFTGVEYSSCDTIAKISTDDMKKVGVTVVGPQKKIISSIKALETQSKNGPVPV
To be noted: at 10 µM.

The target in experiment [2] is Ephrin type-A receptor 4 (Homo sapiens) (UniProt P54764). The settings on record: at 1 µM.
Sequence of Ephrin type-A receptor 4 (Homo sapiens) (P54764 whole entry): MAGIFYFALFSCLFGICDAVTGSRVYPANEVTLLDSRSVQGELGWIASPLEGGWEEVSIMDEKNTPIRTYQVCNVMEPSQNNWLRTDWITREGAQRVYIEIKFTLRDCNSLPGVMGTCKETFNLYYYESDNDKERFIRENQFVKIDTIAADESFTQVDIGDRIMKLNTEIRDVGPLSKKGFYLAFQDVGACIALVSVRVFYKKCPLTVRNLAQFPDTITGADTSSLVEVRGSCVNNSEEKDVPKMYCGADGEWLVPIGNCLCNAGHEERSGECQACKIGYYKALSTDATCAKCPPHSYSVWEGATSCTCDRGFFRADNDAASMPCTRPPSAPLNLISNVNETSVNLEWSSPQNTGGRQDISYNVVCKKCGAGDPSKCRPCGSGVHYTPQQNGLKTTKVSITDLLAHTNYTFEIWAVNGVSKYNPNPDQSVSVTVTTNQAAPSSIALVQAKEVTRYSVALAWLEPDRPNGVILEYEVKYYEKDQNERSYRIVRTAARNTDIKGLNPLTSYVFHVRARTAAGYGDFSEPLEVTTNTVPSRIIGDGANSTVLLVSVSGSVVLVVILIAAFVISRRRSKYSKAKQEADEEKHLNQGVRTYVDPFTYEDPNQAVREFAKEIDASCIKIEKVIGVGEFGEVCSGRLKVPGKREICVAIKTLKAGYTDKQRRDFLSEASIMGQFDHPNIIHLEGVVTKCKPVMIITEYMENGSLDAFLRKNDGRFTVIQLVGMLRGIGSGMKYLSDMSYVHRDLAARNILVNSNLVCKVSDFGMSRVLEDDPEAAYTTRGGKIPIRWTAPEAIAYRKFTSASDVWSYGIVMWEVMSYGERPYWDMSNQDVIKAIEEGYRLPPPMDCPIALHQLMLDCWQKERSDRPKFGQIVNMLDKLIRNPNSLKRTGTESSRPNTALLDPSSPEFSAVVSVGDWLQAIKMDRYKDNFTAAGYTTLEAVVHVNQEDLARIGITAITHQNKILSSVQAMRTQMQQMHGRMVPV
Experiment [3] has the same target. To be noted: at 10 µM.
Experiment [4] addresses Ephrin type-A receptor 5 (Homo sapiens) (UniProt P54756). To be noted: at 1 µM.
For experiment [5] the target is unchanged. To be noted: at 10 µM.
In experiment [6] the target is Ephrin type-A receptor 7 (Homo sapiens) (UniProt Q15375). The settings on record: at 1 µM.
Sequence of Ephrin type-A receptor 7 (Homo sapiens) (Q15375 28-998 limits assumed): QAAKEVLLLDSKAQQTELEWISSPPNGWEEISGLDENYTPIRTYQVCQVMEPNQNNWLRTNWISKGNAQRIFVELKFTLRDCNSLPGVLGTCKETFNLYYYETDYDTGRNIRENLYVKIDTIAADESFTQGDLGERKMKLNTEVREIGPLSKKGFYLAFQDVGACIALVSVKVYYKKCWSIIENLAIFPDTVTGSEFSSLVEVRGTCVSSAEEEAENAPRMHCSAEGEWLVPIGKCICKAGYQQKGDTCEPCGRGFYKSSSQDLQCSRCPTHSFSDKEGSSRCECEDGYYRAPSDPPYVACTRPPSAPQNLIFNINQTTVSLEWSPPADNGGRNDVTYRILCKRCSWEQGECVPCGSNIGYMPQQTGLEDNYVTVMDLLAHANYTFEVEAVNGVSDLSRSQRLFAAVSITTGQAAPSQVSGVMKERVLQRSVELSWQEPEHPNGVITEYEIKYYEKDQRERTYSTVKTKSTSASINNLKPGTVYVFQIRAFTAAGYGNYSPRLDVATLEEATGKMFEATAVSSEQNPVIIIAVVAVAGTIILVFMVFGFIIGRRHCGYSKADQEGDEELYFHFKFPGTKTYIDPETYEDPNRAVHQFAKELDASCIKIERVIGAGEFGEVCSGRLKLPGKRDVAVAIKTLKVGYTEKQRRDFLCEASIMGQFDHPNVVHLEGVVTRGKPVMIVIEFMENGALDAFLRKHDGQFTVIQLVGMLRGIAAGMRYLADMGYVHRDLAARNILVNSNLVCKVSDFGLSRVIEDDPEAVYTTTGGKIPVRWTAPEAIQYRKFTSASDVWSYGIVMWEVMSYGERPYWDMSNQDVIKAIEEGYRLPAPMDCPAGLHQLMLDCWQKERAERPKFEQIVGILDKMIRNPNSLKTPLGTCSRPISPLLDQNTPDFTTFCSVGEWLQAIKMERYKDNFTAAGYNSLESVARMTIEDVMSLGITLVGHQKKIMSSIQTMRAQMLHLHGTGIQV
Experiment [7] has the same target. To be noted: at 10 µM.
The target of experiment [8] is T2, Ephrin type-A receptor 8 (Homo sapiens) (UniProt P29322).
T2 sequence (whole entry): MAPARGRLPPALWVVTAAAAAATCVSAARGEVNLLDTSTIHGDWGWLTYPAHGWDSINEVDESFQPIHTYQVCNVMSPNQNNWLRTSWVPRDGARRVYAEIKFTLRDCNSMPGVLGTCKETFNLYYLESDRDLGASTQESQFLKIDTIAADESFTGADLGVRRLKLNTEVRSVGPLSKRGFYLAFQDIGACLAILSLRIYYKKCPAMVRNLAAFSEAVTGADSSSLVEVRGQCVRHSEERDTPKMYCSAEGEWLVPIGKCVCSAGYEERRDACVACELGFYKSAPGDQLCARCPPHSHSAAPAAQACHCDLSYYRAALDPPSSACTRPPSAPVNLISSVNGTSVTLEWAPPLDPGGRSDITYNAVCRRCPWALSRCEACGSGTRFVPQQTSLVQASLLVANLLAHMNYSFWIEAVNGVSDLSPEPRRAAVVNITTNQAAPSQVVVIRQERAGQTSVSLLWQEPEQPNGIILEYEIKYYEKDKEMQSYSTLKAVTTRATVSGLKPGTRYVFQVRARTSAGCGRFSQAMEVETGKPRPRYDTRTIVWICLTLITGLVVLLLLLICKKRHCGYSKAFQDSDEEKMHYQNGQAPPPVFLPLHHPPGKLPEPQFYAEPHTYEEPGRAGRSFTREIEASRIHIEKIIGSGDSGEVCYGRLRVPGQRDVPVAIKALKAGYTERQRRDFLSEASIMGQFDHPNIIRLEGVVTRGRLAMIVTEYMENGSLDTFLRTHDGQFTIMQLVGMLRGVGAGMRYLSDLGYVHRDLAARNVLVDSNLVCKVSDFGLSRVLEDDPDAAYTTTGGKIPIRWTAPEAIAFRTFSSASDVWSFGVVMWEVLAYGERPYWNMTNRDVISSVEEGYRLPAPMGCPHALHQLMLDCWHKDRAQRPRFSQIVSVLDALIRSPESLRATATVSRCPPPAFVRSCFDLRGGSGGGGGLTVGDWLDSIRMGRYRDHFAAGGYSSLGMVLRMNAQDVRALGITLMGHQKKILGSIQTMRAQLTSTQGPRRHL
The settings on record: at 1 µM.

Experiment [9] deals with T2, Ephrin type-A receptor 8 (Homo sapiens). To be noted: at 10 µM.
The target of experiment [10] is T3, Ephrin type-B receptor 1 (Homo sapiens) (UniProt P54762).
T3 sequence (whole entry): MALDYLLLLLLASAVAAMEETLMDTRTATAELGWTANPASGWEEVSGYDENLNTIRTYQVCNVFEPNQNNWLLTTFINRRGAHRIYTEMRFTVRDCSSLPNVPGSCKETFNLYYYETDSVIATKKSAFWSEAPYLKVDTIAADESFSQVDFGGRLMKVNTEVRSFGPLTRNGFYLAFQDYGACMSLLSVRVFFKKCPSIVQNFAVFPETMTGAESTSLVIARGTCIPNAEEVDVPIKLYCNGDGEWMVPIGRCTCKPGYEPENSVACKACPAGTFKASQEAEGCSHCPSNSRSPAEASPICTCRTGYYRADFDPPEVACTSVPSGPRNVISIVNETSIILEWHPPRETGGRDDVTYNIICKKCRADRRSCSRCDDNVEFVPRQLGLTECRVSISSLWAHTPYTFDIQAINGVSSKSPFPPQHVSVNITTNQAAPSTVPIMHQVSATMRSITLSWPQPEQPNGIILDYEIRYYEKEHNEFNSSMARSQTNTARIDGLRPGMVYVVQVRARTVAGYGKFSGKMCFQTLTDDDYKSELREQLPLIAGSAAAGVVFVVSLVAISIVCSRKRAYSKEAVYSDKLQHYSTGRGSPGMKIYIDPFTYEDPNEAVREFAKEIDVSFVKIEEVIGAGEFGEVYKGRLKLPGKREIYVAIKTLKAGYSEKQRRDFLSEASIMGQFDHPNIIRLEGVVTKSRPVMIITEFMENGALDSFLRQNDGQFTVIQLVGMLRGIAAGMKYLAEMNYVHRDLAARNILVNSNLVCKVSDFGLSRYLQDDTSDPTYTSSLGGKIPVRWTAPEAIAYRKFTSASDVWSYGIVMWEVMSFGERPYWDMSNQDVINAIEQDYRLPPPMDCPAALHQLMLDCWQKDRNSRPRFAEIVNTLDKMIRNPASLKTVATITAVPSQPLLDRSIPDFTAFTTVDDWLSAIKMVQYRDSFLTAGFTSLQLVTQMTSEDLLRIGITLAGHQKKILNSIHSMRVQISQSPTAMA
To be noted: at 1 µM.

Sequence of Ephrin type-A receptor 5 (Homo sapiens) (P54756 whole entry): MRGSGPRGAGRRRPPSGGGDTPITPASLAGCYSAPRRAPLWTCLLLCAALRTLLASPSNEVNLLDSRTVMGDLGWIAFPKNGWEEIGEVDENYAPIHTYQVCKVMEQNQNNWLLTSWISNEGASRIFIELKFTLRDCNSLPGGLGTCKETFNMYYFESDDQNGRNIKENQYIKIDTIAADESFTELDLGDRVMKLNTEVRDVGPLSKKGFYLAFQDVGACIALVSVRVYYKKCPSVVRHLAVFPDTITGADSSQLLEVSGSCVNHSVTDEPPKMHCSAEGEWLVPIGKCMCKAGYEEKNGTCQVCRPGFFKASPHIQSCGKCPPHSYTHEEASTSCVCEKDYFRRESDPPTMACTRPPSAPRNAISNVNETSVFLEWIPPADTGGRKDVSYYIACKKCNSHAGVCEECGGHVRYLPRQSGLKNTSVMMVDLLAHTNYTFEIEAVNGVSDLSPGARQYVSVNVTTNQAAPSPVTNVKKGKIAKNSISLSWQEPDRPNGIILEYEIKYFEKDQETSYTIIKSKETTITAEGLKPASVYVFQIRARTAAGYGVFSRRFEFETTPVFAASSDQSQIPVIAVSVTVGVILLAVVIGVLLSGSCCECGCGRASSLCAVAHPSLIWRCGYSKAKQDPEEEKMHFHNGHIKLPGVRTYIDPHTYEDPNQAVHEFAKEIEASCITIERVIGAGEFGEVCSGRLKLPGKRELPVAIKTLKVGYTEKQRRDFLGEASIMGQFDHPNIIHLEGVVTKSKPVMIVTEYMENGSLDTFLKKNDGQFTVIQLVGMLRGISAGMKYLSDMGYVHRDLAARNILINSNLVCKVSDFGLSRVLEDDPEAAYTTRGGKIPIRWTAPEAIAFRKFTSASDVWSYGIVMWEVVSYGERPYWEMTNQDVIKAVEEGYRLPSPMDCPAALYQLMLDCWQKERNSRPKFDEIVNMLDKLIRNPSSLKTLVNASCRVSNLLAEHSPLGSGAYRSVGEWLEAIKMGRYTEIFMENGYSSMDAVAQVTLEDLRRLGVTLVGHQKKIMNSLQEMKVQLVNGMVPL

The residual activity is the signal under treatment as a percentage of the control signal. Take `Oc1n[nH]c2nnc(-c3c(-c4ccccc4)nn4ccccc34)cc12`: the residual activity is 90% in experiment [1]; 96% in experiment [2]; 103% in [3]; 113% in experiment [4]; 95% in [5]; 94% in experiment [6]. The residual activity in experiment [7] came to 88%; in experiment [8], 86%; in experiment [9], 89%; in [10], 97%.
